Source: PubChem BioAssay
DT40 TDP1 CPT: growth inhibition of DT40 Tdp1-/-;hTDP1 cells with camptothecin (screen for TDP1 inhibitors); 420,000 tested, 12% active; Potency, µM (doses to about 46.2 µM), inactives show top-dose activity change, negative = growth inhibition, usual class: inhibitors; chicken DT40 Tdp1-/-;hTDP1 cells + 20 nM CPT, ATP luminescence, 48 h; further: potency means the concentration at half of the fitted maximal effect; nearly all actives have a fitted effect of over 55% in size
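Chicken DT40 Tdp1-/- cells complemented with human TDP1, 400 cells/well, exposed to compounds plus 20 nM camptothecin for at least 48 h at 37 C; viability read as ATP content by CellTiter-Glo luminescence.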
IL1B secr inh: blocks inflammasome-driven IL-1 beta release | THP-1 LPS/ATP IL-1B secretion, AlphaLISA, 16 h; stronger effect = lower value | activity change, % at 57.5 µM | 360,000 tested, 4.7% active; in the data active means activity change below about -50%; inconclusive means mostly about -30% to -49%
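Secreted IL-1B measured by AlphaLISA bead assay after 16 h compound exposure of THP-1 cells; compounds (final up to 57.5 uM) added 1 h before LPS (250 ng/mL) and ATP (1.25 mM) stimulation; lower signal means less secretion.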
DT40 TDP1 no CPT: qHTS for Inhibitors of human tyrosyl-DNA phosphodiesterase 1 (TDP1): qHTS in cells in absence of CPT; Potency, µM (doses to about 46.2 µM), inactives show at the highest dose activity change, negative = growth inhibition, most hits filed as inhibitors; DT40 Tdp1-/- hTDP1 cells, no CPT, ATP luminescence, 48 h; AID 686978, 2013; 420,000 tested, 15% active; further: potency means the concentration at half of the fitted maximal effect; nearly all actives have a fitted effect of over 55% in size
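Seeded 400 DT40-hTDP1 cells/well (vehicle DMSO, no 20 nM CPT); pinned compounds; ≥48 hr at 37 °C; CellTiter-Glo luminescence as viability measure.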
Six1-Eya2 blk: blocks human Six1 binding to Eya2; Q15475+O00167; AlphaScreen GST-Six1/His-Eya2 binding, biochemical; stronger effect = lower value; activity change, % (no concentration beside the values); 360,000 tested, 0.56% active; in the data active means activity change below about -65%; inconclusive means mostly about -30% to -63%
Target sequence (O00167 whole entry, looked up): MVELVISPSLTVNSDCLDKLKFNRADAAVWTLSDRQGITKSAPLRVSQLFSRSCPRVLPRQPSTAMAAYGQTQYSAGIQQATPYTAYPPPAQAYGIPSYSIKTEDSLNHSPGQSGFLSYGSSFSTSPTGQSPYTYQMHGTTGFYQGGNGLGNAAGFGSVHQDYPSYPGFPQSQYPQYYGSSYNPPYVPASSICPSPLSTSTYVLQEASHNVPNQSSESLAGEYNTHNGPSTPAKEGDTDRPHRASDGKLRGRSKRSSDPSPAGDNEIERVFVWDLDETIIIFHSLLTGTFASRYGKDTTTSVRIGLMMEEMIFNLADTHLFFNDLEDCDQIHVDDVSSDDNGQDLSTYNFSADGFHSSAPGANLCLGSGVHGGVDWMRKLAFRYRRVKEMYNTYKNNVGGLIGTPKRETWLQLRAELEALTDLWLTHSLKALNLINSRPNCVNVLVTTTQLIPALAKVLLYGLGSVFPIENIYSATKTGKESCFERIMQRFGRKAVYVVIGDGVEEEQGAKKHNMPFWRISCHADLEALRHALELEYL
Target sequence (Q15475 whole entry, looked up): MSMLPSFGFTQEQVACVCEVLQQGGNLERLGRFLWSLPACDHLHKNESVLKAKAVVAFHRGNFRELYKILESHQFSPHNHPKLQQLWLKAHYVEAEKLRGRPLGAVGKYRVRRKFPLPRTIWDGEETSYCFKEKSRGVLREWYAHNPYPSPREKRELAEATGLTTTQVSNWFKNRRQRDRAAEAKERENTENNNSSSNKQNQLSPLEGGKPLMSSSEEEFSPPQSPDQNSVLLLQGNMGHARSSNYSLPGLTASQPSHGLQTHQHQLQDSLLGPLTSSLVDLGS
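AlphaScreen with GST-Six1 and His-Eya2 (5X mix: 250 nM and 500 nM), glutathione donor and nickel acceptor beads; buffer 50 mM Tris pH 8.0, 300 mM NaCl, 1 mM TCEP; 1 h at 37 C in the dark.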
TDP1 inh: inhibitors of human tyrosyl-DNA phosphodiesterase TDP1. 350,000 tested, 0.28% active. Potency, µM (highest dose often 130 µM), inactives show at the top dose activity change, negative = inhibition, most hits filed as inhibitors. recombinant TDP1, AlphaScreen DNA substrate cleavage; further: potency means the concentration at half of the fitted maximal effect; nearly all actives have a fitted effect of over 40% in size
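Signal: AlphaScreen proximity between streptavidin donor and anti-FITC acceptor beads on intact substrate. Reaction: Tdp1 1 nM, substrate 15 nM final, 5 min RT after 15 min compound preincubation.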
CtBP-E1A inh: inhibitors of CtBP/E1A interaction; AlphaScreen GST-E1A/His-CtBP binding, 1536-well; stronger effect = lower value; activity change, % (test concentration not listed); 340,000 tested, 0.49% active; AID 651724; in the data active means activity change below about -65%; inconclusive means mostly about -30% to -63%
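AlphaScreen with 125 nM GST-E1A and 125 nM His-CtBP (5X stocks) in Tris pH 8.0, 300 mM NaCl, BSA, Tween 20, TCEP. Compounds preincubated 2 h at 37 deg C, then glutathione donor/nickel acceptor beads added for 1 h at 37 deg C in dark.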
* = called active by the depositor; ? = inconclusive; / = no result given; [ ] = dose if it differs, or a comment. A selection: hits, their analogues and other compounds. The true share with any hit is near 18%. Unless noted, the call rests on the fitted dose curve; in most records, active means well fitted curve in the direction sought with a large enough effect; inconclusive means small, poorly fitted or top-dose-only effect, or another doubt; inactive means no such curve, though single readings can be large; an effect the other way counts as inactive or inconclusive. On the % scale 0 is the no-effect control and ±100 the full control effect.

SMILES | DT40 TDP1 CPT | IL1B secr inh | DT40 TDP1 no CPT | Six1-Eya2 blk | TDP1 inh | CtBP-E1A inh
COc1ccc(OCc2nnc(SCC(=O)N3CCCc4ccccc43)n2-c2ccc(C)cc2)cc1 | ? | ? | -22% | -21 | 7% | -25
CCOC(=O)C1=C(CN2CCN(CC)CC2)NC(=O)NC1c1ccc(Cl)cc1 (configuration not stated) | ? | / | 23µM* | / | 2% | /
O=C(CN1CCN(C(=O)c2ccco2)CC1)Nc1c2c(nc3c1CCC3)CCCC2 | -28% | -7 | -29% | 2 | 89µM* | -1
COc1ccc(/C=C2\OC(=O)c3c(OC)cccc32)cc1OC | -28% | ? | ? | 3 | -2% | -2
COC(=O)c1ccc(OC)c(CN2CCCN(Cc3ccc(F)cc3)S2(=O)=O)c1 | ? | -26 | ? | 1 | / | 10
Cc1cccc(NC(=O)c2ccc(S(=O)(=O)N3CCN(C)CC3)cc2)c1C | -2% | -8 | 0% | -1 | 1%[0.0935 µM] | -12
CCCCN(CCCNC(=O)CN1C(=O)COc2ccccc21)c1ccccc1 | -25% | -9 | ? | -19 | -10% | 2
CCc1ccc(CNC(=O)CCn2nc(C)c3c(C)n(-c4ccccc4)nc3c2=O)cc1 | ? | 2 | ? | 1 | 0% | 0
COc1ccc(Cl)cc1NC(=O)CN(C)C(=O)CN1C(=O)NC(C)(c2ccc3ccccc3c2)C1=O (configuration not stated) | ? | -53* | 15µM* | -2 | / | -17
Cc1cccc(NC(=S)NC(=O)/C=C/c2ccccc2)n1 | -9% | -13 | -11% | -7 | -2% | -1
CN(C)CCNc1c2c(nc3ccccc13)CCC2 | ? | -25 | 18µM* | 3 | / | /
COc1cccc(C(O)c2nc(-c3ccccc3)cs2)c1 (configuration not stated) | ? | -5 | 16µM* | 2 | / | 3
CCCCC(=O)Nc1c(C)cc(C)cc1Cl | -7% | -29 | -19% | -2 | -2% | -3
O=C(NCCC1CCCCN1S(=O)(=O)c1ccc(F)cc1)C(=O)NCc1ccccn1 (configuration not stated) | 4% | 6 | 1% | -10 | 0% | 2
Cc1ccc(CC(=O)Nc2ccc(S(=O)(=O)N3CCOCC3)cc2)cc1 | -8% | 13 | -15% | -2 | / | -4
Cc1cccc(CCNC(=O)c2sc3nc4n(c(=O)c3c2C)CCCC4)c1 | 18µM* | / | ? | / | 6% | /
CCc1ccc(C(=O)CC2(O)C(=O)N(Cc3ccc(C)cc3)c3ccccc32)cc1 (configuration not stated) | 4.6µM* | / | 2.6µM* | / | / | /
COc1ccccc1N1CCN(C(=O)C2CC(=O)N(c3ccccc3)C2)CC1 (configuration not stated) | 5% | 72 | -3% | 2 | 4% | 2
CCCN(CCC)CCCNC(=O)c1cc2cc3ccc(Cl)cc3nc2o1 | ? | -7 | ? | -9 | / | 1
OCc1nc2ccccc2n1CCCOc1ccc(Br)cc1 | 16µM* | -11 | 18µM* | -9 | 6% | -1
CC(=O)c1cccc(NC(=O)C2Cc3c(-c4ccccc4)ccnc3O2)c1 (configuration not stated) | 21µM* | -18 | 13µM* | -10 | / | 0
CC1CCCN(C(=O)c2ccc3c(=O)n(C4CCCC4)c(=S)[nH]c3c2)C1 (configuration not stated) | 21µM* | -16 | ? | 0 | 5% | 5
COc1ccc(NC(=S)N2CCC(Cc3ccccc3)CC2)cc1OC | ? | 20 | ? | -21 | 7%[56.1 µM] | -15
Cc1ccc(-c2nc3ccccc3n2C(C(=O)NC(C)(C)C)C2CC2)cc1 (configuration not stated) | 21µM* | 76 | ? | -4 | / | -2
O=C1c2ccccc2C(=O)N1CCn1nc(Cl)nc1Cl | 1% | -4 | 0% | 7 | 4% | -12
SMILES | DT40 TDP1 CPT | IL1B secr inh | DT40 TDP1 no CPT | Six1-Eya2 blk | TDP1 inh | CtBP-E1A inh
O=C(NN=Cc1ccc(N2CCOCC2)s1)c1ccc([N+](=O)[O-])cc1 | ? | ? | 18µM* | -6 | 2% | -8
CCOC(=O)C1CCCN(C(=O)c2cc(-c3ccccc3)cs2)CC1 (configuration not stated) | ? | -15 | ? | 5 | / | 8
C=CCN(c1ccccc1)S(=O)(=O)c1cccc(C(=O)N2CCCC2)c1 | 16µM* | 7 | 18µM* | 4 | 4% | 11
O=C1CC(=Nc2ccccc2)NN1c1ccccc1 | -25% | -4 | -26% | -17 | 10% | -1
CCN1CCN(c2cc(C)c3cc(NC(=S)N(C)Cc4ccccc4)ccc3n2)CC1 | ? | -20 | ? | -9 | / | -11
COc1ccc(CN(C)C(=O)CNC(=O)CNC(=O)c2ccc(Cl)cc2Cl)cc1F | 4% | -4 | -9% | 5 | 2% | -2
CCOC(=O)C1(CCOC)CCN(Cc2cccc(OCc3ccccc3)c2)CC1 | 15µM* | 0 | 16µM* | -6 | / | 12
c1ccc(COc2cccc(-c3cc4nc(NCc5cccs5)ccn4n3)c2)cc1 | ? | 28 | ? | 5 | / | 1
Cc1ccc(NS(=O)(=O)c2ccc(-n3cccn3)cc2)c(C)c1 | 18µM* | 1 | ? | 1 | 2% | -2
COc1cc(C2c3c(oc4ccccc4c3=O)C(=O)N2Cc2ccccc2Cl)ccc1O (configuration not stated) | -1% | / | -15% | / | -1% | /
Cc1ccc(CN2CCS(=O)(=O)CC2)cc1 | -8% | 27 | 2% | 4 | 2% | 1
CC(C(=O)NC(C)(C)C)n1c(-c2ccc3c(c2)OCO3)nc2ccccc21 (configuration not stated) | ? | 27 | -27% | -1 | / | -3
CC(=O)N[C@@H](Cc1ccc(O)cc1)C(=O)N[C@H](C(=O)N[C@@H](C)C(=O)N[C@H](C=O)CC(=O)O)C(C)C | / | / | / | / | 2% | /
COc1cccc(/C=C/c2nc(C#N)c(NCCN(C)C)o2)c1 | -30% | / | ? | / | 0% | /
